The text below walks through data of PubChem BioAssay (Tox21).

A short description of experiment [1]: qHTS assay to identify small molecule antagonists of the estrogen related receptor (ERR) signaling pathway from Tox21 library - cell viability counter screen (AID 1224834). Also: nearly all actives have a fitted effect of over 30% in size. A digest of the protocol:
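CellTiter-Fluor fluorescence measured; ERR cells; 17.5 h compound incubation at 37 C; 30 min reagent step.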
(In general: Quantitative high-throughput screening tests each substance at several concentrations.)

For experiment [2], the target named is Luciferin 4-monooxygenase (Photinus pyralis) (UniProt P08659). The experiment in a line: qHTS assay to identify small molecule inhibitors of firefly luciferase (AID 1224835). Also: nearly all actives have a fitted effect of over 25% in size. Also: potency is read from the fitted curve at half-maximal effect. The procedure, abridged:
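Biochemical qHTS: compounds run as interplate titrations against purified firefly enzyme, with D-luciferin and ATP each at its KM concentration. Light output recorded by CCD imaging.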

A short description of experiment [3]: qHTS assay to identify small molecule agonists of the constitutive androstane receptor (CAR) signaling pathway - cell viability counter screen (AID 1224836). Also: nearly all actives have a fitted effect of over 45% in size. A digest of the protocol:
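HepG2-CYP2B6-hCAR, 2500 cells/well, 4 h pre-incubation; cpd 15 conc + PK11195 0.75 uM final; 23 h, 37 C/5% CO2; CellTiter-Fluor, fluorescence.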

Experiment [4] in a line: qHTS assay to identify small molecule antagonists of the constitutive androstane receptor (CAR) signaling pathway - cell viability counter screen (AID 1224837). Also: nearly all actives have a fitted effect of over 45% in size. The procedure, abridged: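 Using CellTiter-Fluor, viability is scored in HepG2 cells stably carrying hCAR and a 2.2kb CYP2B6 reporter after 23 hr compound exposure across 15 concentrations, with CITCO present at 50 nM.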

In experiment [5] the target is Nuclear receptor subfamily 1 group I member 3 (Homo sapiens) (UniProt Q14994). The experiment in a line: qHTS assay to identify small molecule agonists of the constitutive androstane receptor (CAR) signaling pathway (AID 1224839). Also: nearly all actives have a fitted effect of over 15% in size. A digest of the protocol:
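HepG2-CYP2B6-hCAR cells, 2500/well, 4 h pre-incubation; compounds 15 conc.; PK11195 0.75 uM final; 24 h, 37 C/5% CO2; ONE-Glo luciferase read.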

Experiment [6] can be described thus: qHTS assay to identify small molecule antagonists of the estrogen related receptor signaling pathway with the pleiotropic PPARgamma coactivator (PGC) from Tox21 10K library - cell viability counter screen (AID 1224840; active = well fitted cell-killing curve with a large enough effect in the repeat runs, not every such curve was filed as active; also: nearly all actives have a fitted effect of over 40% in size). A digest of the protocol: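 Here the PGC/ERR cells serve as a cytotoxicity control: they are exposed to compounds for 17.5 hours at 37 C, and live-cell signal is quantified using CellTiter-Fluor fluorescence.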

A short description of experiment [7]: qHTS assay to identify small molecule antagonists of the estrogen related receptor signaling pathway with the pleiotropic PPARgamma coactivator (PGC) from Tox21 10K library (AID 1224841; call rule not given here; also: actives are mostly falling curves and most rising ones were filed inactive; nearly all actives have a fitted effect of over 50% in size; also: potency is read from the fitted curve at half-maximal effect). The procedure, abridged: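 Each well held 2,000 PGC/ERR cells, pre-incubated six hours (37 C, 5% CO2). Test substances in DMSO were added by pin tool and left for 18 h at 37 C before luciferase detection by One-Glo.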

Experiment [8] can be described thus: qHTS assay to identify small molecule agonists of the estrogen related receptor signaling pathway with the pleiotropic PPARgamma coactivator (PGC) from Tox21 10K library (AID 1224842). Also: nearly all actives have a fitted effect of over 15% in size. A digest of the protocol:
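PGC/ERR reporter cell line, 2,000 cells per well, incubated 6 h at 37 C before 23 nL compound in DMSO was added. After 18 h at 37 C, One-Glo luminescence read following 30 min at room temperature.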

Experiment [9] in a line: qHTS assay to identify small molecule agonists of the hypoxia (HIF-1) signaling pathway - cell viability counter screen (AID 1224844; calls by dose curve; also: nearly all actives have a fitted effect of over 50% in size). A digest of the protocol:
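Multiplexed with the HRE beta-lactamase assay, this viability read used CellTiter-Glo luminescence (30 min, RT) on HRE-bla ME-180 cells treated 17 hrs with compounds in 0.5% dialyzed FBS medium.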

Experiment [10] is described as follows: qHTS assay to identify small molecule agonists of H2AX (AID 1224845; active = well fitted activation curve with a large enough effect in the signal ratio in the repeat runs, not every such curve was filed as active; the % refers to the signal ratio). A digest of the protocol: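 Wild-type CHO-K1 cells, plated overnight, exposed 3hr at 37C to 15 concentrations (0.76% DMSO final). Lysed, then HTRF anti-pH2AX (S139) cryptate and anti-H2AX-d2 antibodies, 24 hr room temperature; 665/620 nm emission read.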
Experiment [11] can be described thus: qHTS assay to identify small molecule agonists of the hypoxia (HIF-1) signaling pathway (AID 1224846; active = well fitted activation curve with a large enough effect in the signal ratio in the repeat runs, not every such curve was filed as active; the % refers to the signal ratio). A digest of the protocol: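 Hypoxia-pathway activation was scored as increased beta-lactamase from an HRE-controlled reporter in ME-180 cells; plated at 2,000 cells per well with 0.5% dialyzed FBS, they were exposed 17 hrs to compounds and then given CCF4-AM.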

A short description of experiment [12]: qHTS assay to identify small molecule agonists of H2AX - cell viability counter screen (AID 1224847; calls by dose curve; also: top concentration of the series differs between compounds; nearly all actives have a fitted effect of over 30% in size). The procedure, abridged:
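Cells plated first: CHO-K1, 1000 per well in 10% FBS medium, incubated overnight at 37C. Then 15-point compound titration added (final DMSO 0.76%) for 3 hr. Finally CellTiter-Glo added and luminescence read.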

Experiment [13] can be described thus: qHTS assay to identify small molecule antagonists of the estrogen related receptor (ERR) signaling pathway from Tox21 library (AID 1224848). Also: nearly all actives have a fitted effect of over 50% in size. Also: potency is read from the fitted curve at half-maximal effect. The procedure, abridged: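 ERR reporter cell line (from NTP) seeded 2,000 cells/well, rested 6 h at 37 C/5% CO2, then pin-dosed with compounds in DMSO. After 18 h at 37 C, ONE-Glo added; luminescence read after 30 min at room temperature.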

Experiment [14] can be described thus: qHTS assay to identify small molecule agonists of the estrogen related receptor (ERR) signaling pathway from Tox21 library (AID 1224849; calls by dose curve; also: nearly all actives have a fitted effect of over 15% in size). The settings on record: ERR reporter cell line, ONE-Glo luciferase, 18 h. The procedure, abridged: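 Six hours post-seeding at 37 C/5% CO2, ERR cells receive DMSO-solubilised compounds; after 18 h at 37 C, ONE-Glo reagent is applied and luminescence recorded.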

Experiment [15] in a line: qHTS RealTime-Glo MT Cell Viability Assay in HepG2 cells - 24 hour (AID 1224867). Also: nearly all actives have a fitted effect of over 50% in size. A digest of the protocol: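 Real-time, nonlytic viability: 600 HepG2 cells/well mixed with NanoLuc enzyme plus prosubstrate; 5 h settle, compound (DMSO) added by pintool; luminescence monitored over 40 h at 37 C.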
Experiment [16] in a line: A CellTox Green Cytotoxicity Assay to monitor cytotoxicity in HEK293 cells - 0 hour (AID 1224869). Also: nearly all actives have a fitted effect of over 50% in size. A digest of the protocol:
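Seeding of HEK293 cells together with cytotoxicity dye preceded a 5 h incubation at 37 C/5% CO2. Test compounds in DMSO were then added and fluorescence monitored across 40 h.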

Experiment [17] addresses Thyrotropin receptor (Homo sapiens) (UniProt P16473). The experiment in a line: qHTS assay to identify small molecule agonists of the thyroid stimulating hormone receptor (TSHR) signaling pathway (AID 1224843; calls by dose curve; also: nearly all actives have a fitted effect of over 45% in size). A digest of the protocol:
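TSHR-HEK293 cells in agonist mode, 30 min room-temperature step, then cAMP measured by competitive HTRF (cAMP-d2 with anti-cAMP cryptate) after 1 h at room temperature. Tested at 15 concentrations in triplicate.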

A short description of experiment [18]: qHTS RealTime-Glo MT Cell Viability Assay in HEK293 cells - 32 hour (AID 1224868). A digest of the protocol: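 Cells + reagent dispensed (600 cells/well, HEK293) → 5 h at 37 C/5% CO2 → 23 nL compound in DMSO pinned → 40 h at 37 C → luminescence read at 0, 8, 16, 24, 32, 40 h.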

Where “and” joins values, the source holds several entries; their conditions need not be identical. Identical values can stand only once. Results filed as inconclusive are left out. Where a structure was tested more than once in an assay, its records may differ in their call. Calls of active or inactive are those of the source. Unless noted, calls follow the shape of the dose curve; as a rule, active = well fitted curve in the direction sought with a large enough effect in the repeat runs; inconclusive = weak or mixed curves; inactive = no such curve, though single readings can be large; an effect the other way counts as inactive or inconclusive.
% is scaled to controls: 0 for no effect and ±100 for the full control effect.

Sequence of Nuclear receptor subfamily 1 group I member 3 (Homo sapiens) (Q14994 whole entry, looked up): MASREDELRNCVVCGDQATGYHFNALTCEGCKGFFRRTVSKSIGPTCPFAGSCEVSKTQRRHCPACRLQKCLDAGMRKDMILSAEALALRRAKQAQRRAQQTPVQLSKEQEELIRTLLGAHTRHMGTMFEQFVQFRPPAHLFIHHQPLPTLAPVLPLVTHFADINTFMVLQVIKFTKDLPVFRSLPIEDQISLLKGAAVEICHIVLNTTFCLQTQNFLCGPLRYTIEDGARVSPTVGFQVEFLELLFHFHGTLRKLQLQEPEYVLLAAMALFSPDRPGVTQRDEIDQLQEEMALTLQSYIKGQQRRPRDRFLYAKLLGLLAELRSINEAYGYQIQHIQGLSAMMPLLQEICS
Sequence of Thyrotropin receptor (Homo sapiens) (P16473 whole entry, looked up): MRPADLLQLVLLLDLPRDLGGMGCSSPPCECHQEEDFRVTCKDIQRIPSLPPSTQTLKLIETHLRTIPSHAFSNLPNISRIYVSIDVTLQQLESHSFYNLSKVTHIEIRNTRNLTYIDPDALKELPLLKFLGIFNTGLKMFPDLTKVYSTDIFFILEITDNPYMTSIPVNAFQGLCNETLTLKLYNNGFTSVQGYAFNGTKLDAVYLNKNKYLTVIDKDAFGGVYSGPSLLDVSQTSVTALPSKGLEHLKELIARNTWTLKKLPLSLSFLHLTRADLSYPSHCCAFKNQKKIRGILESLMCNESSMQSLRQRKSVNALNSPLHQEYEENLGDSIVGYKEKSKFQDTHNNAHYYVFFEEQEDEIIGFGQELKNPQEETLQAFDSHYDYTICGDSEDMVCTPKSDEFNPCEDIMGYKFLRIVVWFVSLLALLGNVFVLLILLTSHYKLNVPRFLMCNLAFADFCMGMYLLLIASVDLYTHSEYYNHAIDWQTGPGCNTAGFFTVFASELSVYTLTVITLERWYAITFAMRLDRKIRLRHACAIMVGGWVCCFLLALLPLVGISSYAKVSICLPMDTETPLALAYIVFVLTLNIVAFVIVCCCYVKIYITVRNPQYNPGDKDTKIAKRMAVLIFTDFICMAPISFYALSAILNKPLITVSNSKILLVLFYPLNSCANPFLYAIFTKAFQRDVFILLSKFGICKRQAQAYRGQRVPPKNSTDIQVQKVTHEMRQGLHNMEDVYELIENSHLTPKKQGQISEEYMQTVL
Sequence of Luciferin 4-monooxygenase (Photinus pyralis) (P08659 whole entry, looked up): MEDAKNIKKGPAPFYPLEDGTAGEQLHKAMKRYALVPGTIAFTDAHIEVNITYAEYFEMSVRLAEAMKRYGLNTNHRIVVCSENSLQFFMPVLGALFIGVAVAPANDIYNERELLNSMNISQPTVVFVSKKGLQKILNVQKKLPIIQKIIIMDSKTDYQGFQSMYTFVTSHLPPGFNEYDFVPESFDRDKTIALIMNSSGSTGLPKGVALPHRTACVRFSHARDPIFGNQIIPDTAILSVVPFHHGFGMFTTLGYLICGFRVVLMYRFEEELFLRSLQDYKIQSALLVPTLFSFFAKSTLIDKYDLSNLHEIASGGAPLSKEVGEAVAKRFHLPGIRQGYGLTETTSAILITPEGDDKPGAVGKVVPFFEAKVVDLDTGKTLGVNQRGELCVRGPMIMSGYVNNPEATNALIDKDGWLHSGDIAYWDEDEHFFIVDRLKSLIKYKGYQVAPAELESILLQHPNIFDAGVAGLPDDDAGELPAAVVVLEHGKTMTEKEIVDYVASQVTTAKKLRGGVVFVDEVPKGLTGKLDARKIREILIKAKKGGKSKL

In the case of `O=C1CCCCC1`, the Potency entry in experiment [1], in experiment [2], in [3], in [4], in experiment [5] and in [6] was “inactive” throughout. Besides, the Potency result in experiment [7], in experiment [8], in [9], in experiment [10], in [12] and in experiment [13] was “inactive” in each case. Besides, the Potency entry in [15] and in experiment [16] was “inactive” each time. For the same compound, the compound was classed as inactive in experiment [11]. Further, the activity change, positive = activation in experiment [14] (at 92.4 µM (top of the series)) is -2.85% (inactive) and -5.66% (inactive).

For `O=C1O[C@H](CO)[C@@H](O)[C@H](O)[C@H]1O`, the Potency entry in [1], in experiment [2], in experiment [3], in experiment [4], in [5] and in experiment [6] was “inactive” throughout. The Potency entry in experiment [7], in [8], in experiment [17], in [9], in experiment [10] and in experiment [12] was “inactive” each time. Also, the Potency result in experiment [13], in experiment [15], in [18] and in experiment [16] was “inactive” throughout. Besides, the compound was classed as inactive in experiment [11]. Also, the results for the activity change, positive = activation in experiment [14] (at 42.5 µM (top of the series)) and in experiment [14] (at 92.4 µM (top of the series)) were 3.62% (inactive) and -0.676% (inactive), respectively.

Turning to `CC(C)(N=C=O)c1cccc(C(C)(C)N=C=O)c1`, the Potency entry in experiment [1], in [2], in experiment [3], in experiment [4], in [5] and in experiment [6] was “inactive” each time. Further, the Potency result in [8], in experiment [17], in experiment [9], in [10], in experiment [12] and in [15] was “inactive” each time. Besides, the Potency entry in experiment [18] and in experiment [16] was “inactive” each time. Moreover, the Potency in experiment [7] is 48.2 µM (active) and inactive; in [13] it was 54 µM (active) and inactive. The compound was classed as inactive in [11]. Besides, in [14] (at 92.4 µM (top of the series)), the activity change, positive = activation is -40.3% (inactive) and 2.13% (inactive).

For the compound `OC[C@@H](O)[C@H](O)[C@H](O)[C@@H](O)CO`, the Potency entry in experiment [1], in experiment [2], in experiment [3], in experiment [4], in [6] and in [7] was “inactive” each time. In addition, the Potency entry in [8], in experiment [17], in experiment [9], in experiment [10], in experiment [12] and in experiment [13] was “inactive” in each case. The Potency result in [15], in [18] and in experiment [16] was “inactive” each time. The call in [11] was inactive. In addition, the activity change, positive = activation in [14] (at 42.5 µM (top of the series)) was 4.66% (inactive) and 4.1% (inactive).

For the compound `C/C=C(C)/C=C/C=C(C)C`, the Potency entry in experiment [1], in experiment [2], in experiment [3], in experiment [4], in experiment [5] and in [6] was “inactive” throughout. The Potency result in experiment [9], in experiment [10], in experiment [15], in experiment [18] and in experiment [16] was “inactive” in each case. Further, the result in experiment [11] was inactive.

Regarding `c1ccc2[nH]cnc2c1`, the Potency result in [1], in experiment [2], in experiment [3], in [4], in experiment [5] and in experiment [6] was “inactive” throughout. In addition, the Potency entry in experiment [9], in [10], in [15], in [18] and in [16] was “inactive” each time. Also, the result in [11] was inactive.

`NC(=O)/N=N/C(N)=O`: the Potency result in [1], in [3], in [4], in [5], in [6] and in experiment [7] was “inactive” each time. For the same compound, the Potency entry in experiment [8], in [9], in [10], in experiment [12], in experiment [13] and in [15] was “inactive” throughout. The Potency result in experiment [18] and in experiment [16] was “inactive” throughout. Also, in experiment [2], the Potency is 31.8 µM (active) and 25.2 µM (active). Moreover, the call in experiment [11] was inactive. Besides, the activity change, positive = activation in experiment [14] (at 92.4 µM (top of the series)) is 0.308% (inactive) and 1.1% (inactive).

Turning to `Cc1cc(=O)[nH]c(C(C)C)n1`, the Potency result in experiment [1], in [2], in [3], in experiment [4], in [5] and in experiment [6] was “inactive” each time. Further, the Potency entry in [7], in experiment [8], in [17], in experiment [9], in experiment [10] and in experiment [12] was “inactive” each time. Moreover, the Potency entry in experiment [13], in experiment [15], in experiment [18] and in experiment [16] was “inactive” throughout. The call in experiment [11] was inactive. Besides, the activity change, positive = activation in experiment [14] (at 92.4 µM (top of the series)) is 2.86% (inactive) and -3.8% (inactive).
